# From publication PMC7862700, “An all-to-all approach to the identification of sequence-specific readers for epigenetic DNA modifications on cytosine”
# Key:
# Experiment in all cases: DAPPL (digital affinity profiling via proximity ligation, sequencing); 10 mM Tris-HCl pH 7.5, 50 mM NaCl, 1 mM DTT, 4% glycerol, room temperature, 30 min; GST-TFs on glutathione beads, 16-mer random dsDNA library, 0.1% formaldehyde crosslink after washing; high values mean tight binding
# FLI1 = target: T1, FLI1 (Homo sapiens, UniProt Q01543 1-452); conditions: protein: recombinant; tags: N-terminal GST; dsDNA, one strand shown
# T1 sequence: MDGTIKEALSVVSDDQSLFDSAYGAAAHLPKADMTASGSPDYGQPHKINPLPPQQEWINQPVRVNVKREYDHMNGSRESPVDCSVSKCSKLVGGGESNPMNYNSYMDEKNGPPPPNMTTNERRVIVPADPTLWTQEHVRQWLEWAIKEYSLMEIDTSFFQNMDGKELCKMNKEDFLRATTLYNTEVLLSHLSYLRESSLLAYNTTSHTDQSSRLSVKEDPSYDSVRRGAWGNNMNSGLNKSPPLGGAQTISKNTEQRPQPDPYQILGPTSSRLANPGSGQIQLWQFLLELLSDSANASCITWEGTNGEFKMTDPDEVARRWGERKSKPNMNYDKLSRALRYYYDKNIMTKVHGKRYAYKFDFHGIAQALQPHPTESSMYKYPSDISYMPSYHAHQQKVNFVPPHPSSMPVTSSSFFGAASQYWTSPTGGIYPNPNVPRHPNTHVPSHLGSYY
# Method in brief: (§1)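 Binding signal is defined as a hexamer's read frequency for one factor over its frequency for the tag-only sample. To obtain reads, GST-fused human transcription factors were expressed in yeast, captured on glutathione beads, barcoded with DNA and pooled with that sample. Pools met 200 nmole of a 16-mer random double-stranded DNA library in Tris/NaCl/DTT/glycerol buffer for 30 min at room temperature before washing, 0.1% formaldehyde crosslinking, proximity ligation (BsaI/T4 ligase, 1 h, 37 °C), PCR and Illumina NextSeq500 sequencing.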
# ELK1 = target: T2, ELK1 (Homo sapiens, UniProt P19419 1-428); conditions: protein: recombinant; tags: N-terminal GST; dsDNA, one strand shown
# T2 sequence: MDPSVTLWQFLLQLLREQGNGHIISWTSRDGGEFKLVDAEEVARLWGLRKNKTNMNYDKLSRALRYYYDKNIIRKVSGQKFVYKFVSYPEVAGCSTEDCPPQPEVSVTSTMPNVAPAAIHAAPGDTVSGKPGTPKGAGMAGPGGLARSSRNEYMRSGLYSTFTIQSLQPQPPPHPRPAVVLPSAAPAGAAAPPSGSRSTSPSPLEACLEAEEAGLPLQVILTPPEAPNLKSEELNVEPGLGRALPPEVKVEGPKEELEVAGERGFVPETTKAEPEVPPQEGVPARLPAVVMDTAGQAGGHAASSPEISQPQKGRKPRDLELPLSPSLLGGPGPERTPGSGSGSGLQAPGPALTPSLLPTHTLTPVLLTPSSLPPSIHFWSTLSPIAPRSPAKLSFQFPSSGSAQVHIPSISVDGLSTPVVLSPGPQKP
# Method in brief: as §1
# GABPA = target: T3, GABPA (Homo sapiens, UniProt Q06546 1-454); conditions: protein: recombinant; tags: N-terminal GST; dsDNA, one strand shown
# T3 sequence: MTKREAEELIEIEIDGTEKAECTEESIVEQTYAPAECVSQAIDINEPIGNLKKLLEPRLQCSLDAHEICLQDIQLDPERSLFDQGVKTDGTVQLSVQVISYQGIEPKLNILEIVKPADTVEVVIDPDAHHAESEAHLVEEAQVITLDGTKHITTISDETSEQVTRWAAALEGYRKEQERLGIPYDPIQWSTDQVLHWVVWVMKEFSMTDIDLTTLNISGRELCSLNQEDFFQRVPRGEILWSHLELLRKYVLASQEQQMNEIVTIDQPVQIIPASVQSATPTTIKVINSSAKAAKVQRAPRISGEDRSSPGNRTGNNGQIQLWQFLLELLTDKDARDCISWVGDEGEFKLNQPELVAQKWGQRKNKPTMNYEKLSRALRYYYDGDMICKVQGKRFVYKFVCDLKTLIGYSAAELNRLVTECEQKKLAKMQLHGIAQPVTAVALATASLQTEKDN
# Method in brief: as §1
# ERG = target: T4, ERG (Homo sapiens, UniProt P11308 1-479); conditions: protein: recombinant; tags: N-terminal GST; dsDNA, one strand shown
# T4 sequence: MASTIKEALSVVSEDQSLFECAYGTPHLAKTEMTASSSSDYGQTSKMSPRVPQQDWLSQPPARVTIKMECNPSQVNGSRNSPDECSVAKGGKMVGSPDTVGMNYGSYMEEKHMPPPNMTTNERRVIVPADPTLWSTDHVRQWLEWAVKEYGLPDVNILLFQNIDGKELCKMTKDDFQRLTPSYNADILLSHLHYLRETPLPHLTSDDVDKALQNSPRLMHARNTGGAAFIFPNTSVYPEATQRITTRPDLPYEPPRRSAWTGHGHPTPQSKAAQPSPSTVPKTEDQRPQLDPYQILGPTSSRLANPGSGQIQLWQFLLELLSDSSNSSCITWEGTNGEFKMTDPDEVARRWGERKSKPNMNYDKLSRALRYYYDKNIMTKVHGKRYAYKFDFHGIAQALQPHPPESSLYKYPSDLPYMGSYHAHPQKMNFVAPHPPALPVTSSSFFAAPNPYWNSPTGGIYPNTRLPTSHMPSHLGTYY
# Method in brief: as §1
# ELF1 = ELF1 (Homo sapiens, UniProt P32519 1-619); conditions: protein: recombinant; tags: N-terminal GST; dsDNA, one strand shown
# Method in brief: as §1
# EHF = target: T5, EHF (Homo sapiens, UniProt Q9NZC4 1-300); conditions: protein: recombinant; tags: N-terminal GST; dsDNA, one strand shown
# T5 sequence: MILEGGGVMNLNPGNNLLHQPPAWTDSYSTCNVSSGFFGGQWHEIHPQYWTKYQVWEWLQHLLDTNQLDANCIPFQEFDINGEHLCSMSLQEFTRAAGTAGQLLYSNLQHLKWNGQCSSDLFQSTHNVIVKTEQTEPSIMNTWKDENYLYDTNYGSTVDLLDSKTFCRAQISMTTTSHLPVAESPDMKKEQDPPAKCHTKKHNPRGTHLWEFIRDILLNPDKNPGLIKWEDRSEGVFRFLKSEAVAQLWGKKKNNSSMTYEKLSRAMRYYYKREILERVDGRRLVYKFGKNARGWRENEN
# Method in brief: as §1
# SPI1 = SPI1 (Homo sapiens, UniProt P17947 1-270); conditions: protein: recombinant; tags: N-terminal GST; dsDNA, one strand shown
# Method in brief: as §1
# SPIB = SPIB (Homo sapiens, UniProt Q01892 1-262); conditions: protein: recombinant; tags: N-terminal GST; dsDNA, one strand shown
# Method in brief: as §1
# ELK3 = target: T6, ELK3 (Homo sapiens, UniProt P41970 1-407); conditions: protein: recombinant; tags: N-terminal GST; dsDNA, one strand shown
# T6 sequence: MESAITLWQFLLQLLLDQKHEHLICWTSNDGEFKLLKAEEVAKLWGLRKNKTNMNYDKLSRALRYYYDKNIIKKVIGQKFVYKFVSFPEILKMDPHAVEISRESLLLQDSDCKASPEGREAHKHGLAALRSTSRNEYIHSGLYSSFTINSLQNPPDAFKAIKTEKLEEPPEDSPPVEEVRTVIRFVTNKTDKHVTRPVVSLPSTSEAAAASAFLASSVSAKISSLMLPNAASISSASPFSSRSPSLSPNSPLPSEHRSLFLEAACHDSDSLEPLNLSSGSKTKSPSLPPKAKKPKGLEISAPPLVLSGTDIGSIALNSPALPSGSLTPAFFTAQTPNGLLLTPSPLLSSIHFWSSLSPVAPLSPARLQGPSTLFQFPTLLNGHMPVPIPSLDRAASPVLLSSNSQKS
# Method in brief: as §1
# FEV = target: T7, FEV (Homo sapiens, UniProt Q99581 1-238); conditions: protein: recombinant; tags: N-terminal GST; dsDNA, one strand shown
# T7 sequence: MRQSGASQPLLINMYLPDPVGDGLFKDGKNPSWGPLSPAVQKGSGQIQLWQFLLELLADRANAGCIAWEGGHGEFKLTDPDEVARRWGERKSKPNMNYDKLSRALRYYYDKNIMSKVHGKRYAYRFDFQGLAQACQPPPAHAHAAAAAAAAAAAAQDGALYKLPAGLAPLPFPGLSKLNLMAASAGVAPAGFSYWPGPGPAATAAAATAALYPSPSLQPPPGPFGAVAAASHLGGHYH
# Method in brief: as §1
# ETV5 = ETV5 (Homo sapiens, UniProt P41161 1-510); conditions: protein: recombinant; tags: N-terminal GST; dsDNA, one strand shown
# Method in brief: as §1
# HSF1 = HSF1 (Homo sapiens, UniProt Q00613 1-529); conditions: protein: recombinant; tags: N-terminal GST; chain copies: 3; dsDNA, one strand shown
# Method in brief: as §1
# SPIC = target: T8, SPIC (Homo sapiens, UniProt Q8N5J4 1-248); conditions: protein: recombinant; tags: N-terminal GST; dsDNA, one strand shown
# T8 sequence: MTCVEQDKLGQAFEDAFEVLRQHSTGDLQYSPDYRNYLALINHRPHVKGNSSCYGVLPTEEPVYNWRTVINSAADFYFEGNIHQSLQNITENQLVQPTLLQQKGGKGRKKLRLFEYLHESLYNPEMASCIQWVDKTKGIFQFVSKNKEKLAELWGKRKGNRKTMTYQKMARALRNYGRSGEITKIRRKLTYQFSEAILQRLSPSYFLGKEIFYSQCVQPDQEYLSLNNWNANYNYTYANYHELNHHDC
# Method in brief: as §1
# ELF4 = ELF4 (Homo sapiens, UniProt Q99607 1-663); conditions: protein: recombinant; tags: N-terminal GST; dsDNA, one strand shown
# Method in brief: as §1
# ELK4 = target: T9, ELK4 (Homo sapiens, UniProt P28324-2 1-405); conditions: protein: recombinant; tags: N-terminal GST; dsDNA, one strand shown
# T9 sequence: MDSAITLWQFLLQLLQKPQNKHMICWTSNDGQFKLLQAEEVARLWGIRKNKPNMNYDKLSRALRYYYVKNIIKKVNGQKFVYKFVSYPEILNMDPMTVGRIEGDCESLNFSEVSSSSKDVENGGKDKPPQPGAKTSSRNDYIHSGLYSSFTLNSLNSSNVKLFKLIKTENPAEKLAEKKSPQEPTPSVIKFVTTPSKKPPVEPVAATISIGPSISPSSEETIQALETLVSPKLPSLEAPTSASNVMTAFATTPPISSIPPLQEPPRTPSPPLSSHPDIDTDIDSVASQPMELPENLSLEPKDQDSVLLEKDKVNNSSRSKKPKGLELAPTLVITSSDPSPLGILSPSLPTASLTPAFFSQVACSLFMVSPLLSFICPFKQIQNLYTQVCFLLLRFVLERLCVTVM
# Method in brief: as §1
# ETV2 = target: T10, ETV2 (Homo sapiens, UniProt O00321 1-342); conditions: protein: recombinant; tags: N-terminal GST; dsDNA, one strand shown
# T10 sequence: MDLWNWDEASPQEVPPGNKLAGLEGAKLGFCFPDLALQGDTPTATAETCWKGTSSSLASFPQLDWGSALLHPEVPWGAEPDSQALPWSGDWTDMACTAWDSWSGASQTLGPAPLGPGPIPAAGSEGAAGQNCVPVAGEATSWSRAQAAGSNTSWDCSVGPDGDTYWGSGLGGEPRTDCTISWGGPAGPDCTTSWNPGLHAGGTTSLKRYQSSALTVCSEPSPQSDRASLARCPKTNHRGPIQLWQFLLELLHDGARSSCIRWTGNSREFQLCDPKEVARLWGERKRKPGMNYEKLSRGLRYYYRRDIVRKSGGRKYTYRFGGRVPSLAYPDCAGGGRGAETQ
# Method in brief: as §1
# ELF3 = target: T11, ELF3 (Homo sapiens, UniProt P78545 1-371); conditions: protein: recombinant; tags: N-terminal GST; dsDNA, one strand shown
# T11 sequence: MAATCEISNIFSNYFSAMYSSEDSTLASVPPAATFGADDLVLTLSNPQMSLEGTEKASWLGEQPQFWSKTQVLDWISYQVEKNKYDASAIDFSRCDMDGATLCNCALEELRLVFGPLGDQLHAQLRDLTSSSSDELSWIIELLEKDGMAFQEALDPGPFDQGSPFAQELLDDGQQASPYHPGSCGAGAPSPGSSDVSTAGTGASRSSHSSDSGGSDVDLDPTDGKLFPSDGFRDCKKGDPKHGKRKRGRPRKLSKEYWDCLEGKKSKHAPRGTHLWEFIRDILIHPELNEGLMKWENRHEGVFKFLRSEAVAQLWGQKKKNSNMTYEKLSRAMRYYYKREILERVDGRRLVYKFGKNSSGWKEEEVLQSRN
# Method in brief: as §1
# CRX = CRX (Homo sapiens, UniProt O43186 1-299); conditions: protein: recombinant; tags: N-terminal GST; dsDNA, one strand shown
# Method in brief: as §1
# ETV1 = ETV1 (Homo sapiens, UniProt P50549 1-477); conditions: protein: recombinant; tags: N-terminal GST; dsDNA, one strand shown
# Method in brief: as §1
# Chain of HSF1 (Q00613 whole entry): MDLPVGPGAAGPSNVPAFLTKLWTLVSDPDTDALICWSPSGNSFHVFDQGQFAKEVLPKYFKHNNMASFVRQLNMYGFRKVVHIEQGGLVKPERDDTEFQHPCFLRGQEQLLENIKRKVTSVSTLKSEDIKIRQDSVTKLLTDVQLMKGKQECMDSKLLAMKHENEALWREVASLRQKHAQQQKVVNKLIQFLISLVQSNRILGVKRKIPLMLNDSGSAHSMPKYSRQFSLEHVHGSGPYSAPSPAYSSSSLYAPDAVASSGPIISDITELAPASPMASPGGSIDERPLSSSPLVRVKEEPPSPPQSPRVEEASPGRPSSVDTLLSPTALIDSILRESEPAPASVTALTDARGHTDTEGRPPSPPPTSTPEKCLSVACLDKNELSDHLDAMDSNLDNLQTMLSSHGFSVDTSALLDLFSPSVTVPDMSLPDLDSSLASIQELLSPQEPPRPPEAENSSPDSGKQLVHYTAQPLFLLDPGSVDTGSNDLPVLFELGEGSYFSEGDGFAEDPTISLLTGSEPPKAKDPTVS
# Chain of SPIB (Q01892 whole entry): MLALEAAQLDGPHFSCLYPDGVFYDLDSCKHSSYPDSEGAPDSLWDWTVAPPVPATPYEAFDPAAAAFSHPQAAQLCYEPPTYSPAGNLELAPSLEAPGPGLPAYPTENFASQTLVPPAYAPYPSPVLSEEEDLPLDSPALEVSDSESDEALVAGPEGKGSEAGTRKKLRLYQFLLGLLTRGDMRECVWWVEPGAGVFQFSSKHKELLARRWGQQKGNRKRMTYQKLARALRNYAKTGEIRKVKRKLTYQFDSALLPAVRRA
# Chain of ELF1 (P32519 whole entry): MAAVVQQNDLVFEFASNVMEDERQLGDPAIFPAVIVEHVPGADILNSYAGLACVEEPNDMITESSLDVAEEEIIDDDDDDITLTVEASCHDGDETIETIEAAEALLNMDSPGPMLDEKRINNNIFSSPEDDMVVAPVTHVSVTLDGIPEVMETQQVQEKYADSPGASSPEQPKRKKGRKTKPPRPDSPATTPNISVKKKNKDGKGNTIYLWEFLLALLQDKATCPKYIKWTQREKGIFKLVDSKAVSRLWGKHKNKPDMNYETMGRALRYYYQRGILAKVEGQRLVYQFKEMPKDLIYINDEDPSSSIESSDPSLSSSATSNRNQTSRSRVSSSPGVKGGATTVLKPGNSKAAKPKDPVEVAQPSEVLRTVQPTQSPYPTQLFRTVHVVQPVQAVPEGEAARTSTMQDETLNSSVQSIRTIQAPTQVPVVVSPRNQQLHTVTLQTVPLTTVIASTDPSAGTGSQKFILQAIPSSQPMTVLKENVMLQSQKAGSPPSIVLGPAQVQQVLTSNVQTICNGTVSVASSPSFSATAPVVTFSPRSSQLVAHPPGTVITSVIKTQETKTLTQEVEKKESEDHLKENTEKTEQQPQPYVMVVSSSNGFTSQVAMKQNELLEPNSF
# Chain of ELF4 (Q99607 whole entry): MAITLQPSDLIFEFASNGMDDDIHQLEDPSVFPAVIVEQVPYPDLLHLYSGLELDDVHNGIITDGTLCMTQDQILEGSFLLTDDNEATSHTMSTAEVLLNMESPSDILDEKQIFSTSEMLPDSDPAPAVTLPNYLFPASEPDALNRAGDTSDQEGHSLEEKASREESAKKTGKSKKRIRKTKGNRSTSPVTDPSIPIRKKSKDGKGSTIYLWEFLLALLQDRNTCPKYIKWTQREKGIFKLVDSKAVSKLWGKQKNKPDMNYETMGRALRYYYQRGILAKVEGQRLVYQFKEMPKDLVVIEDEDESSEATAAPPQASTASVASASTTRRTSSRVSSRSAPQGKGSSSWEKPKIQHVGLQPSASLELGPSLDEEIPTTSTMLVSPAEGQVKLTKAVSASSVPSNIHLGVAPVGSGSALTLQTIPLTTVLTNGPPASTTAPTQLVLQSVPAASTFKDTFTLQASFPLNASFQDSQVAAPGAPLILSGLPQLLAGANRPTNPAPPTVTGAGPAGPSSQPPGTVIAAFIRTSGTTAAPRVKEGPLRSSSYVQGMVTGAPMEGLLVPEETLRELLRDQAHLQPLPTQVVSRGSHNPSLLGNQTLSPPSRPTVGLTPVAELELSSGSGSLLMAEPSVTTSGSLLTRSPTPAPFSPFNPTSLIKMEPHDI
# Chain of ETV5 (P41161 whole entry): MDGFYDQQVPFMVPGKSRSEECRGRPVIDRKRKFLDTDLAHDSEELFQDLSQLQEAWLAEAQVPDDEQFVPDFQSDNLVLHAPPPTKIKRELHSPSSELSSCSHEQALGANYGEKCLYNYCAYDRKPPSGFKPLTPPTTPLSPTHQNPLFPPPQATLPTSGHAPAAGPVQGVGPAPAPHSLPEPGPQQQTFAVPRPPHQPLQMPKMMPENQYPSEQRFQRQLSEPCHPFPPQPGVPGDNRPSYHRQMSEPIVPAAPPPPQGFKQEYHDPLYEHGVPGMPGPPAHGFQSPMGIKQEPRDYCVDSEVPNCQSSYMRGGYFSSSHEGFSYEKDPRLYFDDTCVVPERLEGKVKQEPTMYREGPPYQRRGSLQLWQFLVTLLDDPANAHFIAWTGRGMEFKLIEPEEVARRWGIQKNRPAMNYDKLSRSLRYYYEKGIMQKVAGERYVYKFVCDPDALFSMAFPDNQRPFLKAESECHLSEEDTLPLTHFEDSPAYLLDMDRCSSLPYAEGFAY
# Chain of CRX (O43186 whole entry): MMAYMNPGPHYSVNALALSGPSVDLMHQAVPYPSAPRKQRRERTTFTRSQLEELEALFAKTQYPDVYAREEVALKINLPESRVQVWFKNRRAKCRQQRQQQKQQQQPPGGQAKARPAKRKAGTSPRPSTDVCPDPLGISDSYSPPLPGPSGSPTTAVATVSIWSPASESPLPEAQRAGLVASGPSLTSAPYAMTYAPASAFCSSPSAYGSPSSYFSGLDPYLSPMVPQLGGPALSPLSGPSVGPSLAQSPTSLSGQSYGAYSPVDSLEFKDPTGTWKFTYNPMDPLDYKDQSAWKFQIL
# Chain of ETV1 (P50549 whole entry): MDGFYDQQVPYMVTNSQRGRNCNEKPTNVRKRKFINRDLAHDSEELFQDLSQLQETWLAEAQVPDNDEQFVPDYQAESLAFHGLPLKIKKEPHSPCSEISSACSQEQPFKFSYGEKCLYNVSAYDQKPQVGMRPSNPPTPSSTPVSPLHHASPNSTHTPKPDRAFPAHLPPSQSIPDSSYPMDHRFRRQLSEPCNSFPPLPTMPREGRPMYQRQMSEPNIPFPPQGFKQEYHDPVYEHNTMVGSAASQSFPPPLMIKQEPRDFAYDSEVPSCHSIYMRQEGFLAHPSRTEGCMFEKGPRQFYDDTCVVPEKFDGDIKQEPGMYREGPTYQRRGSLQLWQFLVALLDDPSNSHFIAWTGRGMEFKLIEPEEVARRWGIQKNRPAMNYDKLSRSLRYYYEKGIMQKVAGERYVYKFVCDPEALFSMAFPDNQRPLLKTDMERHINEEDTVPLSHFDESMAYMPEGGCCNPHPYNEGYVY
sequence,measurement,setting,value
TTAATT,binding signal,FLI1,"1.38 fold enrichment (6-mer frequency, TF over GST control)"
same,binding signal,ELK1,"1.34 fold enrichment (6-mer frequency, TF over GST control)"
same,binding signal,GABPA,"1.42 fold enrichment (6-mer frequency, TF over GST control)"
same,binding signal,ERG,"1.32 fold enrichment (6-mer frequency, TF over GST control)"
same,binding signal,ELF1,"1.37 fold enrichment (6-mer frequency, TF over GST control)"
same,binding signal,EHF,"1.39 fold enrichment (6-mer frequency, TF over GST control)"
same,binding signal,SPI1,"1.38 fold enrichment (6-mer frequency, TF over GST control)"
same,binding signal,SPIB,"1.36 fold enrichment (6-mer frequency, TF over GST control)"
same,binding signal,ELK3,"1.54 fold enrichment (6-mer frequency, TF over GST control)"
same,binding signal,FEV,"1.31 fold enrichment (6-mer frequency, TF over GST control)"
same,binding signal,ETV5,"1.49 fold enrichment (6-mer frequency, TF over GST control)"
same,binding signal,HSF1,"2.23 fold enrichment (6-mer frequency, TF over GST control)"
same,binding signal,SPIC,"1.33 fold enrichment (6-mer frequency, TF over GST control)"
same,binding signal,ELF4,"1.33 fold enrichment (6-mer frequency, TF over GST control)"
same,binding signal,ELK4,"1.3 fold enrichment (6-mer frequency, TF over GST control)"
same,binding signal,ETV2,"1.43 fold enrichment (6-mer frequency, TF over GST control)"
same,binding signal,ELF3,"1.27 fold enrichment (6-mer frequency, TF over GST control)"
same,binding signal,CRX,"3.46 fold enrichment (6-mer frequency, TF over GST control)"
same,binding signal,ETV1,"1.34 fold enrichment (6-mer frequency, TF over GST control)"
